The nature of experiment [1]: inhibitors of TNFa-induced NFkB p65 translocation, primary screen, imaging, HUVEC, MLSMR starter and 10KST1 sets (AID 438;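 active = inhibition above 20% together with a positive visual image hit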;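 also: compound added about 3h40 before a 20 min TNFalpha stimulation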;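 as to inhibition: signal is the nuclear over cytoplasmic p65 intensity ratio per well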). The conditions noted are these: HUVEC TNFa-induced p65 nuclear translocation; cell count: measured here: nuclei count (cytotoxicity indicator), at 2.08 µM; inhibition: at 2 µM, stronger effect = higher value, 0% TNFa-plus-vehicle, 100% no-TNFa wells.
A short description of experiment [2]: inhibitors of mutant huntingtin aggregation, primary screen, imaging, exon1htt(103Q)mCFP cells, high-content imaging (AID 483;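 active = visual image review flags a hit and inhibition of aggregation exceeds 20%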;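 also: compound exposure lasted 3 days before fixation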;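 as to nuclei count: percent of the per-plate median nuclei count of sample wells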). The conditions noted are these: exon1htt(103Q)mCFP cell line, aggregate imaging, at 2 µM; inhibition of aggregation: stronger effect = higher value; nuclei count: measured here: cell count, toxicity.
The nature of experiment [3]: inhibitors of E-selectin induction by TNFa, primary screen, imaging, HUVEC, immunofluorescence, MLSMR starter and 10KST1 sets (AID 487;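 active = visually confirmed hit in the image check and inhibition above 20%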;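 as to inhibition: signal is fraction of cell area covered by stained E-selectin grains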;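 as to nuclei count: 100% = median nuclei count of all wells on the same plate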). The conditions noted are these: HUVEC TNFalpha-induced E-selectin immunofluorescence imaging, at 2 µM; inhibition: stronger effect = higher value; nuclei count: measured here: cell number, toxicity.
The target in experiment [4] is Voltage-gated potassium channel subunit beta-2 (Rattus norvegicus) (UniProt P62483). Put plainly: KvBeta enzyme negative modulators, primary screen, biochemical, NADPH fluorescence (AID 622;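 active = fluorescence slope higher than the sample average by over 3 SD, cut at about -0.22 in these data, passing the limit was not always enough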;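 also: slope of raw intensity against log time taken from 70 to 1610 s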). The conditions noted are these: recombinant KvBeta, 4-cyanobenzaldehyde reduction, at 10 µM, stronger effect = higher value.
Experiment [5] shares this target. In words: KvBeta positive modulators, primary screen, biochemical, NADPH fluorescence (AID 623;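 active = NADPH fluorescence slope more negative than the mean of all samples by about 3 SD, 99.7% confidence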;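 also: fluorescence intensity change per second fitted from 20 to 320 s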). The conditions noted are these: Recombinant KvBeta, NADPH fluorescence decrease slope, 10 min; at 10 µM; stronger effect = lower value.
In experiment [6] the target is Alpha-2C adrenergic receptor (Homo sapiens) (UniProt P18825). In words: modulators of alpha2C/GIRK thallium flux, primary screen, cell-based, HEK293 alpha2C/GIRK1/2 (AID 624;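 active = fluorescence slope after compound addition differing from the mean of all screened samples at 99.7% confidence, in either direction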;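 also: slope of fluorescence ratio to pre-addition baseline per second over 15 to 24 s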). To be noted: thallium flux BTC fluorescence, at 10 µM, actives lie on both sides.
The nature of experiment [7]: inhibitors of Sendai virus-induced IRF3 signaling, primary screen, TLR/RLR signaling modifier project, cell-based, Sendai virus stimulus, luciferase, 10K MLSCN set (AID 602276;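 active = inhibition at or above 50% at 10 µM; inactive = inhibition below 50%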;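 also: firefly luciferase from ISG56 promoter only with Renilla not read in this screen; 0% = Sendai virus plus DMSO and 100% = medium plus DMSO without virus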). The conditions noted are these: HEK293 RL24 IRF3 luciferase reporter, at 10 µM, stronger effect = higher value. For orientation: Reporter assays use an easily measured gene product as a stand-in for the process of interest.

The nature of experiment [8]: inhibitors of poly I:C-induced TLR3 signaling, primary screen, cell-based, poly I:C stimulus, luciferase, 10K MLSCN set (AID 602277). The conditions noted are these: HEK293-TLR3 RL24 IRF3 luciferase reporter, at 10 µM, stronger effect = higher value.

The source made the active and inactive calls.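 The calls were made as follows, unless noted: active = inhibition of the reporter signal at or above 50%; inactive = inhibition below 50%.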

Chain of Alpha-2C adrenergic receptor (Homo sapiens) (P18825 whole entry, looked up): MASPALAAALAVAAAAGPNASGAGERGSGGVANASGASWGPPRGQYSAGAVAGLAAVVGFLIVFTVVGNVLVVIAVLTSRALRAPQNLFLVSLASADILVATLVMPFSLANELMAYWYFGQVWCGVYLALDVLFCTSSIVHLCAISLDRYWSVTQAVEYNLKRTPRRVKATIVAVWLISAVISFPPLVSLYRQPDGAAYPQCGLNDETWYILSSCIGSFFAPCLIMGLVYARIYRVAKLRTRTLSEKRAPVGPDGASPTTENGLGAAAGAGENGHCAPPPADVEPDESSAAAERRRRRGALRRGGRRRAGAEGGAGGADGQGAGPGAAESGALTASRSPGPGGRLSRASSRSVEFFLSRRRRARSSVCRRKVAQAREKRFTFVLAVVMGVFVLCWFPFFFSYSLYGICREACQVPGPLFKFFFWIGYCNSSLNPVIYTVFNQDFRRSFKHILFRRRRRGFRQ
Chain of Voltage-gated potassium channel subunit beta-2 (Rattus norvegicus) (P62483 whole entry, looked up): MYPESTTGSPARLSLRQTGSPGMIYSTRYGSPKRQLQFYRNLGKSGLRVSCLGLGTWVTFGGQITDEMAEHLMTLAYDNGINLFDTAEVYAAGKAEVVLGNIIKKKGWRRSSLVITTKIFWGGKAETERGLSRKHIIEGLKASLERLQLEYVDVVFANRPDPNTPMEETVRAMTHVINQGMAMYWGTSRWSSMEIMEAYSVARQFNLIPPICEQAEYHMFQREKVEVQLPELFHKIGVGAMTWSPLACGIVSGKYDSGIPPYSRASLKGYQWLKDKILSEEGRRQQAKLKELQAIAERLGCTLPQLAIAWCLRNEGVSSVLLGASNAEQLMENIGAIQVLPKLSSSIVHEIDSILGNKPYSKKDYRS

What is called inhibition is the drop in the measured response relative to a control, in per cent. As for `COc1ccc(NC(=O)CCS(=O)(=O)c2ccc(OC)cc2)cc1`, the cell count in experiment [1] is 401. For the same compound, the inhibition in experiment [1] was -2.5% (inactive); in experiment [3], -24% (inactive); in experiment [7], -3.69% (inactive); in experiment [8] it was -1.71% (inactive). Moreover, the inhibition of aggregation in experiment [2] is 20.3% (inactive). In addition, the figures for the nuclei count in experiment [2] and in experiment [3] were 84.3% and 101%, respectively. Moreover, the fluorescence slope in experiment [4] is -0.539 (inactive). Further, the NADPH fluorescence slope in experiment [5] was -8.1e-06 (inactive). Also, the slope in experiment [6] was 0.00539 (inactive).

`O=C(Nc1ccc(N2CCN(Cc3ccccc3Cl)CC2)cc1)c1cccnc1`: the cell count in experiment [1] turned out to be 630. In addition, the inhibition in experiment [1] is -4.2% (inactive); in experiment [3], -27% (inactive); in experiment [7], -23.5% (inactive); in experiment [8], -14.5% (inactive). Also, in experiment [2], the inhibition of aggregation is 15.2% (inactive). Also, the nuclei count in experiment [2] worked out at 65.6%; in experiment [3], 102%. In experiment [4], the fluorescence slope was -0.478 (inactive). Further, the NADPH fluorescence slope in experiment [5] was 1.4e-05 (inactive). In addition, the slope in experiment [6] was 0.00649 (inactive).

Consider `COc1cc(OC)cc(-c2nnc(SCC(=O)Nc3cc(C)on3)o2)c1`, for which the cell count in experiment [1] was found to be 230. For the same compound, the inhibition is 0.6% (inactive) in experiment [1], -264% (inactive) in experiment [3], 7.23% (inactive) in experiment [7] and 31.7% (inactive) in experiment [8]. In addition, the inhibition of aggregation in experiment [2] is 32.6% (inactive). The nuclei count in experiment [2] worked out at 77.5%; in experiment [3] it was 111%. In experiment [4], the fluorescence slope is -0.347 (inactive). Further, the NADPH fluorescence slope in experiment [5] was -2.3e-05 (inactive). Further, the slope in experiment [6] was 0.00422 (inactive).

For the compound `CCN=C1SC(CC(=O)Nc2ccccc2)C(=O)N1CC` (centres undefined), the cell count in experiment [1] was found to be 265. The inhibition in experiment [1] was 3.4% (inactive); in experiment [3] it was -95.4% (inactive); in experiment [7], 8.21% (inactive); in experiment [8], 30% (inactive). Further, in experiment [2], the inhibition of aggregation is 26.6% (inactive). In addition, the nuclei count in experiment [2] came to 92%; in experiment [3], 109%. Moreover, in experiment [4], the fluorescence slope is -0.341 (inactive). Moreover, the NADPH fluorescence slope in experiment [5] was -1.1e-05 (inactive). Moreover, the slope in experiment [6] is 0.00797 (inactive).

Turning to `O=C(NCc1nc2ccccc2[nH]1)c1ccc(Cl)c(S(=O)(=O)N2CCCC2)c1`, the cell count in experiment [1] came to 594. The inhibition in experiment [1] was -15.4% (inactive); in experiment [3] it was 47% (inactive); in experiment [7] it was -7.84% (inactive); in experiment [8] it was -15.6% (inactive). Besides, the inhibition of aggregation in experiment [2] is -35.2% (inactive). For the same compound, the nuclei count was 101% in experiment [2] and 112% in experiment [3]. Further, the fluorescence slope in experiment [4] was -0.531 (inactive). Besides, the NADPH fluorescence slope in experiment [5] was 2.5e-05 (inactive). Moreover, the slope in experiment [6] is 0.00466 (inactive).

Regarding `O=C(Nc1ccc2snnc2c1)N1CCN(c2ccccc2)CC1`, the cell count in experiment [1] came out at 454. In addition, the inhibition was 1.6% (inactive) in experiment [1], 0.3% (inactive) in experiment [3], 4.94% (inactive) in experiment [7] and -57.8% (inactive) in experiment [8]. Also, in experiment [2], the inhibition of aggregation was 0.7% (inactive). Besides, the results for the nuclei count in experiment [2] and in experiment [3] were 101% and 117%, respectively. Besides, in experiment [4], the fluorescence slope was -0.425 (inactive). In addition, the NADPH fluorescence slope in experiment [5] was 7.2e-06 (inactive). Moreover, the slope in experiment [6] is 0.00518 (inactive).

Take `CCOC(=O)N1CCN(c2c(N3CCN(c4ccccc4OC)CC3)c(=O)c2=O)CC1`: in experiment [1], the cell count came to 651. For the same compound, the inhibition in experiment [1] is -2.3% (inactive); in experiment [3] it was -66.1% (inactive); in experiment [7], 3.99% (inactive); in experiment [8] it was 15% (inactive). Besides, in experiment [2], the inhibition of aggregation was 18.3% (inactive). In addition, the nuclei count is 109% in experiment [2] and 129% in experiment [3]. For the same compound, in experiment [4], the fluorescence slope is -0.532 (inactive). Besides, in experiment [5], the NADPH fluorescence slope is -2.1e-05 (inactive). The slope in experiment [6] was 0.0077 (inactive).

As for `CCOC(=O)N1CCN(C(=O)CCc2ccc(S(=O)(=O)NCCc3ccccc3)cc2)CC1`, the cell count in experiment [1] is 735. Also, the inhibition in experiment [1] is -1.6% (inactive); in experiment [3] it was -24.7% (inactive); in experiment [7], 2.18% (inactive); in experiment [8], 5.38% (inactive). For the same compound, the inhibition of aggregation in experiment [2] was 4.3% (inactive). Moreover, the nuclei count in experiment [2] turned out to be 102%; in experiment [3], 123%. In experiment [4], the fluorescence slope is -0.413 (inactive). Moreover, the NADPH fluorescence slope in experiment [5] was -9.6e-06 (inactive). The slope in experiment [6] is 0.00346 (inactive).

On to `Cc1cc2ccccc2c(=O)n1CC(=O)Nc1ccc2c(c1)OCO2`, for which, in experiment [1], the cell count was 455. Moreover, the inhibition in experiment [1] was 0% (inactive); in experiment [3], -85.2% (inactive); in experiment [7], 2.31% (inactive); in experiment [8] it was 23.9% (inactive). Also, the inhibition of aggregation in experiment [2] is -12.3% (inactive). The results for the nuclei count in experiment [2] and in experiment [3] were 108% and 109%, respectively. Also, in experiment [4], the fluorescence slope was -0.48 (inactive). For the same compound, the NADPH fluorescence slope in experiment [5] was -2.6e-05 (inactive). In experiment [6], the slope was 0.00487 (inactive).

Consider `CC1CCCCC1NC(=O)CN1CCN(Cc2ccccc2Cl)C1=O` (centres undefined), for which the cell count in experiment [1] came out at 667. Also, the inhibition in experiment [1] is -0.2% (inactive); in experiment [3] it was -22.2% (inactive); in experiment [7], 10.1% (inactive); in experiment [8], 20.3% (inactive). Moreover, the inhibition of aggregation in experiment [2] is 10.7% (inactive). Further, the results for the nuclei count in experiment [2] and in experiment [3] were 64.8% and 98.9%, respectively. The fluorescence slope in experiment [4] was -0.455 (inactive). In experiment [5], the NADPH fluorescence slope is -6.3e-05 (inactive). The slope in experiment [6] was 0.00454 (inactive).

In the case of `CSCCC(NC(=O)c1ccco1)C(=O)O` (centres undefined), the cell count in experiment [1] is 411. Also, the inhibition in experiment [1] was 4.4% (inactive); in experiment [3] it was -358% (inactive); in experiment [7] it was -9.48% (inactive); in experiment [8] it was -11.3% (inactive). Moreover, the inhibition of aggregation in experiment [2] is -0.5% (inactive). Moreover, the nuclei count in experiment [2] worked out at 105%; in experiment [3] it was 143%. For the same compound, the fluorescence slope in experiment [4] is -0.534 (inactive). Further, the NADPH fluorescence slope in experiment [5] was -4e-05 (inactive). The slope in experiment [6] is 0.00451 (inactive).

Take `COCC(=O)N(Cc1cc2cc(OC)ccc2[nH]c1=O)c1ccccc1`: the cell count in experiment [1] came to 412. In addition, the inhibition in experiment [1] is 4.3% (inactive); in experiment [3] it was -47.1% (inactive); in experiment [7], 5.46% (inactive); in experiment [8], 19% (inactive). Moreover, in experiment [2], the inhibition of aggregation is 1.5% (inactive). Further, the nuclei count turned out to be 106% in experiment [2] and 113% in experiment [3]. The fluorescence slope in experiment [4] is -0.453 (inactive). Further, in experiment [5], the NADPH fluorescence slope was -5.4e-05 (inactive). Further, the slope in experiment [6] was 0.00281 (inactive).

Turning to `O=C(COC(=O)CSc1nnc(-c2ccc(Cl)cc2)o1)NCc1ccc2c(c1)OCO2`, the cell count in experiment [1] stood at 517. The inhibition in experiment [1] is -2.4% (inactive); in experiment [3], 9.2% (inactive); in experiment [7], 8.92% (inactive); in experiment [8] it was 17.2% (inactive). For the same compound, the inhibition of aggregation in experiment [2] was 4.7% (inactive). For the same compound, the nuclei count in experiment [2] is 123%; in experiment [3] it was 107%. Besides, in experiment [4], the fluorescence slope was -0.587 (inactive). For the same compound, the NADPH fluorescence slope in experiment [5] was -3.7e-05 (inactive). Also, the slope in experiment [6] is 0.00607 (inactive).

As for `O=C(O)c1ccc2c(c1)N(Cc1ccccc1F)C(=O)c1ccccc1S2=O` (centres undefined), the cell count in experiment [1] was 585. Moreover, the inhibition in experiment [1] was -1.2% (inactive); in experiment [3] it was -49.8% (inactive); in experiment [7] it was 11.3% (inactive); in experiment [8], 7.14% (inactive). Besides, in experiment [2], the inhibition of aggregation is 17.9% (inactive). In addition, the nuclei count is 64.2% in experiment [2] and 107% in experiment [3]. Moreover, the fluorescence slope in experiment [4] was -0.537 (inactive). Moreover, in experiment [5], the NADPH fluorescence slope was -5.5e-07 (inactive). In experiment [6], the slope was 0.0062 (inactive).

Source of the values: PubChem BioAssay.
